From PubChem
A selection: hits, their analogues and other compounds. The true share with any hit is near 9.3%.
Rab9 prom act = qHTS Assay for Rab9 Promoter Activators; Huh7 Rab9 promoter-luciferase reporter, luminescence, 24 h; Potency, µM (doses to about 9.22 µM), for inactives: at the top dose activation, negative = inhibition, usual class: activators; 320,000 tested, 2.8% active; AID 485297, 2010; also: % of control where 0% means no effect; nearly all actives have a fitted effect of over 60% in size
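Promoter activation is measured as luciferase luminescence in Huh7 cells stably transfected with a Rab9 promoter–luciferase construct, following 24 h compound exposure at 37 °C and 10 min reagent incubation at ambient temperature.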
NPC1 prom act = qHTS Assay for NPC1 Promoter Activators; 320,000 tested, 2.4% active; Potency, µM (highest dose often 9.22 µM), for the others: at the highest dose activation, most hits filed as activators; AID 485313, 2010; Huh7 NPC1 promoter luciferase reporter, 24 h; also: % of control where 0% means no effect; nearly all actives have a fitted effect of over 60% in size
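Stable NPC1-promoter luciferase Huh7 line; cpd (DMSO) 24 h, 37 °C, 5% CO2; Amplite luciferase reagent 10 min RT; luminescence readout. qHTS format.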
SMN2 splice enh = qHTS Assay for Enhancers of SMN2 Splice Variant Expression; Potency, µM (series often up to 46.1 µM), for the others: top-dose activity change, positive = activation, usual class: activators; HEK293 SMN2-luciferase splicing reporter, luminescence, 30-36 h; 210,000 tested, 2.8% active; AID 1458, 2008; also: % of control where 0% means no effect; nearly all actives have a fitted effect of over 55% in size
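HEK293 cells carry an SMN2 […]–luciferase reporter in which exon 7 inclusion puts luciferase in frame. Cells were plated 10-12 h before compound addition, then incubated 30-36 h at 37C. ONE-Glo luminescence was read; sodium butyrate at 4.5 mM final served as control.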
FLuc counter = qHTS profiling assay for firefly luciferase inhibitor/activator using purifed enzyme and Km concentrations of substrates (counterscreen for miR-21 project) | Luciferin 4-monooxygenase (Photinus pyralis), P08659 | purified FLuc, Km substrates, luminescence inhibition | Potency, µM (series often up to 57.5 µM), for inactives: at the top dose activity change, negative = inhibition, usual class: inhibitors | 360,000 tested, 6.9% active | AID 588342, 2011;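 also: plate controls were vehicle for no effect and reference inhibitor for full effect; nearly all actives have a fitted effect of over 55% in size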
Target sequence (P08659 whole entry, looked up): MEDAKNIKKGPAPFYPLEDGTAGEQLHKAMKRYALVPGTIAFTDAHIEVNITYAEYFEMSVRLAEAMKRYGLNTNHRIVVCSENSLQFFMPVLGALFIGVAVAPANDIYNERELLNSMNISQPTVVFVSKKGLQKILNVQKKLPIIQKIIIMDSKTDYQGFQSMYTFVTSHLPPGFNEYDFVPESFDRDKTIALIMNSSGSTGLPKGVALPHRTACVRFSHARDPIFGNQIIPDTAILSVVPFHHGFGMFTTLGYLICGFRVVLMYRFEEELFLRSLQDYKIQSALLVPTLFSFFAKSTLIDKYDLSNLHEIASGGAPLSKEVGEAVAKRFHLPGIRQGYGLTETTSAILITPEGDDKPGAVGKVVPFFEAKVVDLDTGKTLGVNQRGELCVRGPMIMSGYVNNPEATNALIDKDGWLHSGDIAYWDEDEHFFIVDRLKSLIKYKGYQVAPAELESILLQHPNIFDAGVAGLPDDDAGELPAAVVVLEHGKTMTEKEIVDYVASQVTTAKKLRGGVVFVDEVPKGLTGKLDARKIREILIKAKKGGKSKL
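Purified P. pyralis luciferase (10nM final) with 10uM D-luciferin and 10uM ATP (Km levels) in 50mM Tris acetate pH 7.5, 10mM Mg acetate, 0.01% Tween-20, 0.05% BSA; qHTS 6-point titration, ~60 µM downward; luminescence read.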
ELG1 DNA repair = qHTS screen for small molecules that inhibit ELG1-dependent DNA repair in human embryonic kidney (HEK293T) cells expressing luciferase-tagged ELG1; AID 504467, 2011; 330,000 tested, 2.3% active; Potency, µM (top dose mostly 46.1 µM), inactives show top-dose activity change, negative = inhibition, hits mostly inhibitors; HEK293T ELG1-luciferase reporter, luminescence, 16 h; DNA damage induced by 5-fluorouridine; also: % is scaled to controls: 0 for no effect and ±100 for the full control effect; nearly all actives have a fitted effect of over 55% in size
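DMSO vehicle served as the neutral condition. Each well held 2,000 cells given 5-fluorouridine plus compound; after 16 hr at 37 °C/5% CO2, ONE-Glo was added and luciferase measured 30 min later.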
ELG1 genotox = qHTS screen for small molecules that induce genotoxicity in human embryonic kidney (HEK293T) cells expressing luciferase-tagged ELG1. Potency, µM (series often up to 46 µM), without a hit: at the top dose activity change, positive = activation, actives largely listed as activators. HEK293T ELG1-luciferase reporter, luminescence, 16 h. AID 504466, 2011. 330,000 tested, 1.3% active; also: % of control where 0% means no effect; nearly all actives have a fitted effect of over 60% in size
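Genotoxic stress is detected as increased luminescence from luciferase-tagged ELG1 in HEK293T cells, measured with ONE-Glo after a 16 hr treatment at 37 °C.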
Numbers without * were called inactive; ? = inconclusive; · = no result given; [ ] = remark or other dose. Calls follow the shape of the dose curve; as a rule, active = well fitted curve in the direction sought with a large enough effect; inconclusive = small, poorly fitted or top-dose-only effect, or another doubt; inactive = no such curve, though single readings can be large; an effect the other way counts as inactive or inconclusive. Potency is read from the fitted curve at half-maximal effect.

SMILES	Rab9 prom act	NPC1 prom act	SMN2 splice enh	FLuc counter	ELG1 DNA repair	ELG1 genotox
O=C(CCNc1ccccc1)c1cccc([N+](=O)[O-])c1	4%	1%	·	-1%	?	5%
Cc1ccc(-n2ncc3c(NCCCN4CCOCC4)ncnc32)c(C)c1	-7%	1%	-8%	-1%	-4%	-2%
C=C(C)C1Cc2cc3ccc(=O)oc3cc2O1 (centres undefined)	?	14%	-11%[1.84 µM]	13µM*	?	?
Cc1ccc(-n2c(CCC(=O)O)ccc2-c2cccs2)cc1C	-8%	2%	-12%	12µM*	6%	2%
Cc1ccnc(N(C(=O)Nc2ccccc2)C2=NCC(C)(C)S2)c1	?	2.5µM*	·	19µM*	?	?
Fc1ccccc1CSc1nncn1NC/C=C/c1ccccc1	2%	0%	-10%	-1%	-7%	0%
O=C(Nc1ccc(C(=O)N2CCN(c3ccccc3F)CC2)cc1)c1nsc2ccccc12	·	·	·	5.4µM*	·	·
O=C1CC(c2cccc(Cl)c2)c2cc3c(cc2N1)CCC3 (centres undefined)	-14%	-25%	-9%	1%	-11%	0%
CCc1ccc(-c2cn(-c3nc(C)cc(C)n3)c(=N)o2)cc1	0%	2%	2%	5.4µM*	-2%	-8%
CCN(C(=O)CSc1nc(C)nc2sc(C)c(C)c12)c1ccc(F)cc1	-1%	-3%	·	4%	1%	0%
COc1ccc(-c2noc(-c3ccc(NC(C)c4ccccc4)c([N+](=O)[O-])c3)n2)cc1OC (centres undefined)	·	·	·	11µM*	·	·
Cc1ccc(O)c(NC(=O)c2cc(-c3ccccc3)on2)c1	15%	?	·	?	?	16µM*
CCOC(=O)CNC(=O)CSc1cc(C)nc2ccc(OC)cc12	3.2µM*	4µM*	·	6.7µM*	?	?
COc1cc2ncc(S(=O)(=O)c3ccccc3)c(N3CCCC(C)C3)c2cc1OC (centres undefined)	3%	-8%	·	1%	18µM*	-9%
CSc1ccccc1NC(=O)c1cc(CC(C)C)on1	?	?	?	?	?	21µM*
COc1ccc(S(=O)(=O)N2CCCc3ccccc32)cc1[N+](=O)[O-]	-4%	-3%	·	0%	?	-2%
COc1ccc(CN2C(=O)c3ccccc3C2=O)cc1	5%	3%	·	8%	-2%	4%
Nc1c(C(=O)NC2CC2)c2nc3ccccc3nc2n1-c1ccc2c(c1)OCO2	7%	-11%	-10%	-1%	16µM*	-1%
O=C(COC(=O)c1cccc(Cl)c1Cl)NCCN1C(=O)CSC1=O	0%	-3%	-11%	-6%	10%	3%
Nc1n[nH]c(C2CC2)c1N=Nc1ccc(Cl)c(Cl)c1	-1%	6%	·	?	5%	8%
Cc1ccc(S(=O)(=O)N/N=C/c2cc([N+](=O)[O-])ccc2O)cc1[N+](=O)[O-]	2%	-3%	-20%	13µM*	?	10%
O=C(N/N=C/c1cccc(O)c1)c1cc(C2CC2)nc2ccccc12	-4%	-2%	·	?	-7%	-8%
NS(=O)(=O)c1ccc(NC(=S)NC(=O)/C=C/c2cccs2)cc1	2%	-7%	4%	1%	7%	-1%
CCOc1ccc(NC(=O)c2cccc(OC(=S)N3CCOCC3)c2)cc1	-4%	-2%	·	?	-10%	-8%
CC1Cc2ccccc2N1CC(=O)Nc1ccc(S(=O)(=O)N(C)C)cc1 (centres undefined)	3%	0%	·	1%	?	-1%
SMILES	Rab9 prom act	NPC1 prom act	SMN2 splice enh	FLuc counter	ELG1 DNA repair	ELG1 genotox
COc1cccc(C(=O)OCC(=O)c2ccc(Br)s2)c1	0%	3%	·	7.6µM*	6%	1%
CCCCNC(=S)NNC(=O)c1csc2ccccc12	14%	-2%	?	2%	9%	-6%
COC(=O)/C=C/c1cccc([C@H]2[C@@H]3C=CC[C@@H](C)[C@@H]3C(=O)N2Cc2ccccc2)c1	·	·	·	·	4%	1%
COc1ccc(CNC(=O)c2csc(Cc3ccccc3)n2)cc1	19%	4%	?	19µM*	?	7%
CCOC(=O)N1CCN(S(=O)(=O)c2ccc(C)cc2)C1c1ccccc1 (centres undefined)	-12%	1%	-7%	0%	26µM*	-16%
COc1ccc(/C=C/C(=O)NC(=S)NNC(=O)c2cccs2)cc1	-5%	-22%	-4%	?	?	-2%
Clc1ccc(CNc2ccc(N3CCN(Cc4ccccc4)CC3)cc2)cc1	-10%	-2%	·	2%	?	-2%
O=C(Nc1ccc(Br)cc1)c1cc(-c2cccs2)on1	-3%	-4%	·	-18%	-9%	?
COc1cccc(-c2cc(C(F)(F)F)n3nc(N)nc3n2)c1	-4%	2%	-8%	0%	-1%	5%
CC(=O)COc1ccc2c3c(c(=O)oc2c1C)CCCCC3	?	?	?	-18%	?	7.3µM*
Cc1csc(Nc2ccccc2C(F)(F)F)n1	-1%	6%	-18%	?	-1%	-2%
Cc1c(/C=N/Nc2ccc(C(=O)O)cc2)c2ccccc2n1C	1.4µM*	2.2µM*	·	11µM*	?	?
CCOc1ccccc1NC(=O)N1CCC(C(=O)c2ccc(F)cc2)CC1	1%	-2%	1%	5%	-12%	-5%
Cc1[nH]c2ccccc2c(=O)c1C(=O)/C=C/c1ccccc1	-41%	-39%	·	-12%	8.2µM*	-13%
O=C(CCc1ccc(O)c(O)c1)N/N=C/c1ccc2c(c1)OCO2	0%	-7%	·	?	5.8µM*	-3%
CC(C)(C)c1ccc(Cn2nnc3c(=O)[nH]c(C4CCN(C(=O)c5ccco5)CC4)nc32)cc1	-1%	-1%	·	0%	10µM*	-2%
COC(=O)C(C)N1C(=O)S/C(=C\c2cc(C)n(-c3ccccn3)c2C)C1=O (centres undefined)	2µM*	2µM*	-59%	2.7µM*	?	1.6µM*
Cc1ccc2[nH]c(=O)c(C3=NN(C(=O)CCC(=O)O)C(c4cccs4)C3)c(-c3ccccc3)c2c1 (centres undefined)	-4%	-2%	-24%	-4%	14%	3%
CC(=O)Oc1ccc(C(=O)Nc2cccc(-c3nnc(-c4ccco4)o3)c2)cc1	1%	0%	·	-16%	?	-8%
